Measured values published in ChEMBL document CHEMBL1961873, “Compounds: GSK PKIS; Assays: Nanosyn kinase panel” (2012).

Experiments:
[1] = target: T1, Serine/threonine-protein kinase TBK1 (Homo sapiens) (UniProt Q9UHD2); conditions: at 1 µM;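 also: values are mean inhibition of TBK1, screened as part of the GSK published kinase inhibitor set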
T1 sequence (whole entry): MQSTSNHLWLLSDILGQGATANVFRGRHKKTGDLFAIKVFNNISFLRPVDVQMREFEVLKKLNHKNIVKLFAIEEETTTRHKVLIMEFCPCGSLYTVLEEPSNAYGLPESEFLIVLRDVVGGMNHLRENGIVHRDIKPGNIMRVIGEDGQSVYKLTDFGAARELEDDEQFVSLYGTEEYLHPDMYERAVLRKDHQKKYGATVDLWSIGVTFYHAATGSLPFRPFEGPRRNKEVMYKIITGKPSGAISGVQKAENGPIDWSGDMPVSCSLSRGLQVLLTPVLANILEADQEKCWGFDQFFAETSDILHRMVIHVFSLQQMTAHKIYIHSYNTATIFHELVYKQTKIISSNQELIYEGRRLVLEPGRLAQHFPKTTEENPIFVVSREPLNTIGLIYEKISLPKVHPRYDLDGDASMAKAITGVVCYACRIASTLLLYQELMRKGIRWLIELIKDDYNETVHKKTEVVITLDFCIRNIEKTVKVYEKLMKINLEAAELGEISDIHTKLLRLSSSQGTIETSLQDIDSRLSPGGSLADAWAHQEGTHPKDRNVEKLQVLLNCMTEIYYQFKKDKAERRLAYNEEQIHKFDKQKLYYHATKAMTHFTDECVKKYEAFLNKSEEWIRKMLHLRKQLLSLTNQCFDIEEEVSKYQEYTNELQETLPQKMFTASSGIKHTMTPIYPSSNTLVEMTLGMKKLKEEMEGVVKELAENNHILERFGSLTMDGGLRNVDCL

[2] = target: T2, Testis-specific serine/threonine-protein kinase 1 (Homo sapiens) (UniProt Q9BXA7); conditions: at 0.1 µM
T2 sequence (whole entry): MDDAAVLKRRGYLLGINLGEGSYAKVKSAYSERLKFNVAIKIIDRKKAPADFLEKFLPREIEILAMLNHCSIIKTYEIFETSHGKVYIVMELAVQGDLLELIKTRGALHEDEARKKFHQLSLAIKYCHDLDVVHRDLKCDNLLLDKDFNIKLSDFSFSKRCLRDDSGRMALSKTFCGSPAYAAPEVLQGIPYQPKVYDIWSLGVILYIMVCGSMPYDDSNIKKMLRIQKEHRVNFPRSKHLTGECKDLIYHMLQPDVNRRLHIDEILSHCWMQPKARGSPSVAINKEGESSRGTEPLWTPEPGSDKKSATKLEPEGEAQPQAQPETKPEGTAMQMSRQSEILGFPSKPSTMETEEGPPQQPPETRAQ

[3] = target: T2, Testis-specific serine/threonine-protein kinase 1 (Homo sapiens); conditions: at 1 µM
[4] = target: T3, Testis-specific serine/threonine-protein kinase 2 (Homo sapiens) (UniProt Q96PF2); conditions: at 0.1 µM
T3 sequence (whole entry): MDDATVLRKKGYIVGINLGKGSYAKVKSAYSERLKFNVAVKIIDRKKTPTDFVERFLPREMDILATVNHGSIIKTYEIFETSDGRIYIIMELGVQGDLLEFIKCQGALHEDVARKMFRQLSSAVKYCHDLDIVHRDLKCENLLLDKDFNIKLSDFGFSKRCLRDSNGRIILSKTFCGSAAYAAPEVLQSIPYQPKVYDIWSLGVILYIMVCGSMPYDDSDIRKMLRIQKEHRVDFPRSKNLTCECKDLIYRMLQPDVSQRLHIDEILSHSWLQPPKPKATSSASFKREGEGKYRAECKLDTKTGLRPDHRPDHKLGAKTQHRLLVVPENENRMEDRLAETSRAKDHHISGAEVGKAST

[5] = target: T3, Testis-specific serine/threonine-protein kinase 2 (Homo sapiens); conditions: at 1 µM
[6] = target: Casein kinase I isoform alpha (Homo sapiens) (UniProt P48729); conditions: at 0.1 µM
[7] = target: Casein kinase I isoform alpha (Homo sapiens) (UniProt P48729); conditions: at 1 µM
[8] = target: Casein kinase I isoform gamma-1 (Homo sapiens) (UniProt Q9HCP0); conditions: at 0.1 µM
[9] = target: Casein kinase I isoform gamma-1 (Homo sapiens) (UniProt Q9HCP0); conditions: at 1 µM
[10] = target: Casein kinase I isoform gamma-2 (Homo sapiens) (UniProt P78368); conditions: at 0.1 µM
[11] = target: Casein kinase I isoform gamma-2 (Homo sapiens) (UniProt P78368); conditions: at 1 µM
[12] = target: Casein kinase I isoform gamma-3 (Homo sapiens) (UniProt Q9Y6M4); conditions: at 0.1 µM
[13] = target: Casein kinase I isoform gamma-3 (Homo sapiens) (UniProt Q9Y6M4); conditions: at 1 µM
[14] = target: Cyclin-dependent kinase 1 (Homo sapiens) (UniProt P06493); conditions: at 0.1 µM
[15] = target: Cyclin-dependent kinase 1 (Homo sapiens) (UniProt P06493); conditions: at 1 µM
[16] = target: Cyclin-dependent kinase 2 (Homo sapiens) (UniProt P24941); conditions: at 0.1 µM
[17] = target: Cyclin-dependent kinase 2 (Homo sapiens) (UniProt P24941); conditions: at 1 µM
[18] = target: Cyclin-dependent kinase 2 (Homo sapiens) (UniProt P24941); conditions: at 0.1 µM; remark: listed apart in the source
[19] = target: Cyclin-dependent kinase 2 (Homo sapiens) (UniProt P24941); conditions: at 1 µM; remark: listed apart in the source
[20] = target: CDK3/Cyclin E (Homo sapiens) (UniProt P24864+Q00526); conditions: at 0.1 µM;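 also: reported percentages are mean inhibition values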
Sequence of CDK3/Cyclin E (Homo sapiens) (P24864 whole entry, looked up): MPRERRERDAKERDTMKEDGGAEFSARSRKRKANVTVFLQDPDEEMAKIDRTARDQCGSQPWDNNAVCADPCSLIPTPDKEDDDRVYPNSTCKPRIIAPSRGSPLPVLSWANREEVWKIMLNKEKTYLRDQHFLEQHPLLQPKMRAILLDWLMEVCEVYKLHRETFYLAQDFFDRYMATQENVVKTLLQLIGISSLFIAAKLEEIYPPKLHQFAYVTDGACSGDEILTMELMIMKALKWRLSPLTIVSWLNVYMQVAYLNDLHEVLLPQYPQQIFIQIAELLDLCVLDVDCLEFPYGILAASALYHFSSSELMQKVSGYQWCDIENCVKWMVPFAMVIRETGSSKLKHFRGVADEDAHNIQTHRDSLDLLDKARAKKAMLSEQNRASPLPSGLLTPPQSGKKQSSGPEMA
Sequence of CDK3/Cyclin E (Homo sapiens) (Q00526 whole entry, looked up): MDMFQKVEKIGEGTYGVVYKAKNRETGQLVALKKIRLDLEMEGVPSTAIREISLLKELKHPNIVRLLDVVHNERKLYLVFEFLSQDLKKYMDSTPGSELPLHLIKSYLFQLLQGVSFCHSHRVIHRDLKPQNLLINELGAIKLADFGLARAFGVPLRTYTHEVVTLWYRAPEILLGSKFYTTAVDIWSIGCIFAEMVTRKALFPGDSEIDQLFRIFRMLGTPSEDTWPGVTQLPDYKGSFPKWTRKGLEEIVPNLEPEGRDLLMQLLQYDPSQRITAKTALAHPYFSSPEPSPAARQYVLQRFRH

Sequence of Casein kinase I isoform alpha (Homo sapiens) (P48729 2-337 limits assumed): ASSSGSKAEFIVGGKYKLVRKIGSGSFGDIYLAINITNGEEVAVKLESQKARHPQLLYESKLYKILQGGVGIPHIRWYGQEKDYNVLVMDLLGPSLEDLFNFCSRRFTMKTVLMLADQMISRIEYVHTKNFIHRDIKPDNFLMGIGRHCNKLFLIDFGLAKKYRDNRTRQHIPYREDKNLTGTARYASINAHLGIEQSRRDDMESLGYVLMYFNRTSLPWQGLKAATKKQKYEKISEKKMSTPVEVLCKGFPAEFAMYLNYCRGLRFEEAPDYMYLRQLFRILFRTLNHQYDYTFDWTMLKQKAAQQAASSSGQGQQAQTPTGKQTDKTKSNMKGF
Sequence of Casein kinase I isoform gamma-3 (Homo sapiens) (Q9Y6M4 whole entry, looked up, canonical isoform): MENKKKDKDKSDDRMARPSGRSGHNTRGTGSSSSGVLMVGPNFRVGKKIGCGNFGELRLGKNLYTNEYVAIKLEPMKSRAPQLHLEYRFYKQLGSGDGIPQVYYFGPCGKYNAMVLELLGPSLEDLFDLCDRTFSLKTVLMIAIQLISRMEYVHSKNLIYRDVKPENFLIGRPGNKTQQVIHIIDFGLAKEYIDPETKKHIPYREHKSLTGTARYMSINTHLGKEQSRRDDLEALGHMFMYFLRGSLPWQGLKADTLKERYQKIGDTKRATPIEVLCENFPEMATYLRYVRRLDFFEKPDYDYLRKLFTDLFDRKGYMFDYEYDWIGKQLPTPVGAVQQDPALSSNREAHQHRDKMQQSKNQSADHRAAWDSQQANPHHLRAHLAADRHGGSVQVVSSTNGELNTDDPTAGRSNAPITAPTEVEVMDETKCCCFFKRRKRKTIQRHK
Sequence of Cyclin-dependent kinase 1 (Homo sapiens) (P06493 whole entry, looked up): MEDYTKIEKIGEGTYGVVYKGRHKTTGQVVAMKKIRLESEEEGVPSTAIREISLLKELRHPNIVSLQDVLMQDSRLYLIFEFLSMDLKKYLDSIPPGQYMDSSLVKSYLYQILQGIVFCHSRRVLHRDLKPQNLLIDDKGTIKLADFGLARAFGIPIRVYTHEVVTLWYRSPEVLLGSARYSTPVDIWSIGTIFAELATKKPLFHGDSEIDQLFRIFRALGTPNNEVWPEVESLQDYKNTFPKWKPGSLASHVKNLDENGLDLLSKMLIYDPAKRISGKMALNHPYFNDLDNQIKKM
Sequence of Casein kinase I isoform gamma-1 (Homo sapiens) (Q9HCP0 whole entry, looked up, canonical isoform): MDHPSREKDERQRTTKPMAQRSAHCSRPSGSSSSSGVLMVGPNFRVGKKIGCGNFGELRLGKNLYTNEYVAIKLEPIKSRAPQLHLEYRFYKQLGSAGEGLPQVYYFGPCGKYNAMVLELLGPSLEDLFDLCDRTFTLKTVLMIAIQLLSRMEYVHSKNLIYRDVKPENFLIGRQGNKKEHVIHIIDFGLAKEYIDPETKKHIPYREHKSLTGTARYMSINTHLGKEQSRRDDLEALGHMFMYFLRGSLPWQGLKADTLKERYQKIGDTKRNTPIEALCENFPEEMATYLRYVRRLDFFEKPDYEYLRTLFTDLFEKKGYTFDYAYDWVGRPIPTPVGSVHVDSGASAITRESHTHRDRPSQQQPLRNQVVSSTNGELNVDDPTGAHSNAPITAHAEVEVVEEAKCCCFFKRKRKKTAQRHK
Sequence of Casein kinase I isoform gamma-2 (Homo sapiens) (P78368 whole entry, looked up, canonical isoform): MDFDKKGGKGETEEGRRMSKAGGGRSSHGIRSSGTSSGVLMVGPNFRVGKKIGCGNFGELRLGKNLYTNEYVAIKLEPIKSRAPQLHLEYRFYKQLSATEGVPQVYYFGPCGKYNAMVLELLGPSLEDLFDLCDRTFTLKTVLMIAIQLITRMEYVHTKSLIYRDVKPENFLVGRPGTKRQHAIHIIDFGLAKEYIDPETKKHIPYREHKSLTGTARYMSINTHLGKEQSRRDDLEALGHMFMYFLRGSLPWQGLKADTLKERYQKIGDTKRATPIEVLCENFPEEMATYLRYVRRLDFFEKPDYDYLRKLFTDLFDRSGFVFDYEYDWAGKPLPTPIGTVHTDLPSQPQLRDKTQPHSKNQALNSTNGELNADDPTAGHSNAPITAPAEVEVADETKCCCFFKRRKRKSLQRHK

Compound | inhibition [1] [%] | inhibition [2] [%] | inhibition [3] [%] | inhibition [4] [%] | inhibition [5] [%] | inhibition [6] [%] | inhibition [7] [%] | inhibition [8] [%] | inhibition [9] [%] | inhibition [10] [%] | inhibition [11] [%] | inhibition [12] [%] | inhibition [13] [%] | inhibition [14] [%] | inhibition [15] [%] | inhibition [16] [%] | inhibition [17] [%] | inhibition [18] [%] | inhibition [19] [%] | inhibition [20] [%]
CCn1c(-c2nonc2N)nc2c(C#CC(C)(C)O)nc(OC[C@@H](N)c3ccccc3)cc21 | 3.45 | 9.5 | 53.4 | 0.46 | -0.44 | -0.17 | 0.97 | -1.79 | 2.42 | -1.05 | 2.82 | -1.72 | 1.57 | -0.31 | -0.33 | 0.3 | 5.96 | -0.8 | 1.32 | -0.42
[O-][S+]1CCN(Cc2ccc(-c3ccc4ncnc(Nc5ccc(OCc6ccccc6)c(F)c5)c4c3)o2)CC1 | 2.87 | 1.77 | 0.49 | 0.63 | -1.37 | 2.43 | 4.39 | 2.09 | 3.44 | 1.93 | 3.2 | 1.87 | 3.97 | 0.66 | 0.48 | 1.07 | -1.12 | 1.88 | 2.86 | 5.36
CCc1cccc(NC(=O)Nc2ccc(Oc3ccc4nc(NC(=O)OC)[nH]c4c3)cc2)c1 | 0.79 | 1.3 | 1.11 | 0.77 | 1.72 | 2.12 | 0.76 | 1.05 | 0.85 | 1.08 | 0.48 | 0.13 | 2.93 | -1.03 | 0.5 | 0.71 | 1.95 | 3.03 | -0.35 | 1.01
O=C1NC(=O)C(c2ccccc2Cl)=C1Nc1cccc(O)c1 | 6.91 | 1.56 | 1.53 | 1.05 | -1.27 | 4.13 | 2.81 | 2.54 | 3.11 | 1.14 | 2.79 | 0.98 | 1.47 | 2.95 | 21 | 3.51 | 20.6 | 3.32 | 18.7 | 2.37
CC(C)=Cc1cccc2c1/C(=N/Nc1ccc(S(N)(=O)=O)cc1)C(=O)N2 | 26.3 | 1.27 | 2.47 | 0.49 | 0.88 | 6.16 | 2.83 | 0.52 | 1.12 | 1.67 | 0.64 | -0.08 | 2.43 | 28.7 | 69.7 | 103 | 92.4 | 74.1 | 79.3 | 68.5
COc1cccc(-n2ncc3c(N/N=C/c4cccc(F)c4)ncnc32)c1 | 5.66 | 2.14 | 2.06 | 0.63 | 0.82 | 2.35 | 2.18 | -1.45 | -0.75 | -1.9 | -0.18 | -1.77 | 0.64 | 1.44 | 33 | 3.77 | 39.1 | 0.9 | 13 | 4
CS(=O)(=O)CCNCc1ccc(-c2ccc3ncnc(Nc4ccc(OCc5cccc(F)c5)c(C(F)(F)F)c4)c3c2)o1 | 4.04 | 4.81 | 5.61 | 2.88 | 3.87 | 1.94 | 2.33 | 3.11 | 4.58 | 2.69 | 3.77 | 2.34 | 1.71 | -0.13 | 2 | 5.89 | -0.79 | 1.93 | 3.21 | 2.34
